Source: PubChem BioAssay (EPA / NIEHS)
Calls of active or inactive are those of the source. Rule for the calls: active = hit-call score of the fitted dose curve at least 0.9, where 1 is the maximum; inactive = score below 0.9.

Read-out: sulfotransferase 2A1 (SULT2A1), SULT2A1 (gene 6822)
Assay: LTEA_HepaRG_SULT2A1: Life Technologies and Expression Analysis (LTEA) Assay for sulfotransferase 2A1 (SULT2A1) using HepaRG (AID 2283531)
Details: mRNA level, 48 h; actives raise or lower the signal
Experimental: LTEA_HepaRG is a cell based, multiplexed-readout assay that uses HepaRG, a human liver cell line, with measurements taken at 48 hours after chemical dosing on a 96-well plate.LTEA_HepaRG_SULT2A1 is one of 102 assay component(s) measured in the LTEA HepaRG cell culture assay. It is a marker of NR mediated transport.Data from the assay component LTEA_HepaRG_SULT2A1 was analyzed into 1 endpoint. This assay endpoint, LTEA_HepaRG_SULT2A1, was analyzed with bidirectional fitting relative to DMSO as the negative control and baseline of activity. Using a type of inducible reporter, measures of mRNA induction for gain or loss-of-signal activity can be used to understand regulation of transcription factor activity. To generalize the intended target to other relatable targets, this assay endpoint is annotated to the transferase intended target family, where the subfamily is sulfotransferase.
A total of 1060 chemcials from the ToxCast library were tested in eight-point concentration-response experiments. Cell culture and cytotoxicity assays were conducted at Thermo Fisher Scientific's Custom Services facility (Madison, WI). A single lot of human HepaRG cells (Thermo Fisher Scientific, Frederick, MD) was used for the cell culture experiments. 96-well format collagen type I coated plates of human HepaRG cells were prepared using established methods. Briefly, cryopreserved HepaRG cells were thawed, plated at a density of approximately 100,000 cells/well in HepaRG Thaw, Plate, and General Purpose media (HPRG770, Thermo Fisher Scientific), and incubated for 48 hours. 0.5% DMSO was selected as vehicle control to balance the requisite need of DMSO in HepaRG cultures to maintain differentiation (for example, baseline metabolism, proportions of hepatocytes vs. cholangiocytes), while enabling further hepatic receptor pathway activation (for example, PXR and CAR) in response to chemical exposure. 48 hours after plating, the culture medium was replaced with HepaRG Serum-Free Incudtion Media. Cells were exposed to each test chemical in duplicate and maintained in CO2 incubators for another 48 hours. Chemical plates were thawed to room temperature and 200x concentrations of treatment groups were prepared. 8-point conentration-reponse curves were made with the highest exposure at 100 uM, followed by half-log dilutions, all in 0.5% DMSO. Each test plate contained variouse controls, induction positive controls (1mM phenobarbital), cytotoxicity positive controls ([…] aflatoxin B1), vehicle controls (0.5% DMSO), and total lysis controls (0.5% DMSO). Cell morphology images were taken using an Essen IncuCyte FLR automated microscope, with six 96-well plates imaged in about 24 minutes. Images were captured and exported and JPEG files. Spent culture media was transfered to black-well plates for the LDH assay, and remaining media was sorted at -80 C for later use. Cells were treated with RLT buffer and frozen until shipped for gene expression analysis. Total RNA was isolated from the cell suspension in 75 uL of Buffer RLT (Qiagen, Germantown, MD 20874) by Quintiles/Expression Analysis (Durham, NC) using a custom isolation procedure. Total RNA from each plate well was transferred to a preamplification plate. Fluidigm's 96.96 Dynamic ArrayTM (Fluidigm, Amsterdam, the Netherlands) technology was used for gene expression analyses by quantitative reverse transcription polymerase chain reaction (qRT-PCR, performed by Quintiles/Expression Analysis, Durham, NC)89. Standard TaqManTM Assays (Applied Biosystems/ThermoFisher Scientific, Foster City, CA) were used to assess the expression of 93 genes selected based on their selectivity and sensitivity to important hepatic receptors known to be modulated by environmental chemicals; importance in human hepatocyte functionality; and hepatotoxicity. […]

Row | Structure (SMILES) | outcome | AC50
1 | CCCCCCCCCCCCc1ccccc1 | inactive | –
2 | O=c1n(CC2CO2)c(=O)n(CC2CO2)c(=O)n1CC1CO1 (stereo not given) | inactive | –
3 | O=C1OC(=O)C2C3C=CC(C3)C12 (stereo not given) | inactive | –
4 | CCn1nc(Cc2ccccc2)cc1C1CCN(C[C@H]2C[C@H](N(C)[C@@H](C(=O)O)C(C)C)C[C@@H]2c2cccc(F)c2)CC1 | inactive | –
5 | C1=CCCC=CCCC=CCC1 | inactive | –
6 | COc1ccc(-n2nc(C(F)F)cc2-c2ccc(S(C)=O)cc2)cc1 (stereo not given) | inactive | –
7 | NC(=O)NO | inactive | –
8 | CCOC(=O)CC(CC(=O)OCC)(OC(C)=O)C(=O)OCC | inactive | –
9 | O=C(O)c1cc(N=Nc2ccc(S(=O)(=O)Nc3ccccn3)cc2)ccc1O | inactive | –
10 | CNS(=O)(=O)c1cc(C(=O)N2CCC(CCN3C4CCC3CC(n3c(C)nc5ccccc53)C4)(c3cccc(F)c3)CC2)c(Cl)cc1F (stereo not given) | – | 9.92 µM (active)
11 | CCNc1ccccc1 | inactive | –
12 | CC(C)=CCCC(C)=CC=O | inactive | –
13 | Cc1ccc(S(=O)(=O)O)cc1C | inactive | –
14 | COC(=O)CC(=O)OC | inactive | –
15 | COC(=O)c1c(Cl)c(Cl)c(C(=O)OC)c(Cl)c1Cl | inactive | –
16 | CC(C)=CCC/C(C)=C\CO | inactive | –
17 | CCOc1cccc(-n2cc(C(=O)N3CCN(c4cc(C(=O)O)c5ccccc5c4)CC3)nc2-c2ccc(C)cc2)c1 | – | 35.7 µM (active)
18 | O=C(OC[C@H]1O[C@@H](OC(=O)c2cc(O)c(O)c(OC(=O)c3cc(O)c(O)c(O)c3)c2)[C@H](OC(=O)c2cc(O)c(O)c(OC(=O)c3cc(O)c(O)c(O)c3)c2)[C@@H](OC(=O)c2cc(O)c(O)c(OC(=O)c3cc(O)c(O)c(O)c3)c2)[C@@H]1OC(=O)c1cc(O)c(O)c(OC(=O)c2cc(O)c(O)c(O)c2)c1)c1cc(O)c(O)c(OC(=O)c2cc(O)c(O)c(O)c2)c1 | – | 9.46 µM (active)
19 | O=c1[nH]c2ccc(S(=O)CCN3CCC(Cc4ccc(F)cc4)CC3)cc2o1 (stereo not given) | inactive | –
20 | Cc1ccc(N)cc1O | inactive | –

Row | Structure (SMILES) | outcome | AC50
21 | On1ccccc1=S | inactive | –
22 | CCCCCCc1ccc(O)cc1O | inactive | –
23 | O=C(NS(=O)(=O)/C=C/c1ccccc1)c1ccc(F)cc1Cl | inactive | –
24 | C=CC(=C)CCC=C(C)C | inactive | –
25 | CC(C)CCCCCCOC(=O)c1ccc(C(=O)OCCCCCCC(C)C)c(C(=O)OCCCCCCC(C)C)c1 | inactive | –
26 | Oc1ccc2c(c1)-c1ccccc1C2 | inactive | –
27 | CCCCCCCCCCCCCCCO | inactive | –
28 | COC(=O)c1ccccc1O | inactive | –
29 | CC(C)(O)c1coc(S(=O)(=O)NC(=O)Nc2c3c(cc4c2CCC4)CCC3)c1 | inactive | –
30 | CCC(C)(C)C(=O)O[C@H]1C[C@@H](C)C=C2C=C[C@H](C)[C@H](CC[C@@H]3C[C@@H](O)CC(=O)O3)[C@H]21 | inactive | –
31 | O=C(O)c1cccc(Oc2ccccc2)c1 | inactive | –
32 | O=C(O)CC(O)C(=O)O (stereo not given) | inactive | –
33 | CCCC(=O)OCC | inactive | –
34 | C1N2CN3CN1CN(C2)C3 | inactive | –
35 | CC(C)CC(C)(O)C#CC(C)(O)CC(C)C (stereo not given) | inactive | –
36 | COc1ccc2sc(C(=O)Nc3nnn[nH]3)c(OC(C)C)c2c1 | – | 78.4 µM (active)
37 | C=CCCCCCCCCC(=O)O | inactive | –
38 | CCOCCOCCOCCO | inactive | –
39 | O=C1CCC(N2C(=O)c3ccccc3C2=O)C(=O)N1 (stereo not given) | inactive | –
40 | CCCCC(CC)COC(=O)CCCCCCCCC(=O)OCC(CC)CCCC (stereo not given) | inactive | –
